SMILES strings stand for the structures. Results filed as inconclusive are left out. Calls of active or inactive are those of the source.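 How the source made its calls, unless noted: active means growth inhibition above 25% in both replicates, a cutoff set 3 SD above the mean; inconclusive means above 25% in only one replicate; inactive means the rest.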

Assay [1] in a line: Her2 expression decrease, cell viability multiplex – SKBR3 breast tumor cells, AlphaScreen, ATP viability, primary screen (AID 461;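 active means Her2 level under about 52% in both replicate screens, with viability over 70% of control, limit read from the data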;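 on Her2 level: lower value means less Her2 protein in the cells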;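 on viability: percent of carrier control wells set as 100% viability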). The note with it: SKBR3 Her2 protein level, 18-24 h, measured here: SKBR3 viability, ATP luminescence, at 10 µM. On the technique in general: Alpha assays give light when donor and acceptor beads are brought close together.
In assay [2] the target is Receptor tyrosine-protein kinase erbB-2 (Homo sapiens) (UniProt P04626). The description is as above. The note with it: 18-24 h, at 10 µM, stronger effect = lower value.
Sequence of Receptor tyrosine-protein kinase erbB-2 (Homo sapiens) (P04626 whole entry, looked up): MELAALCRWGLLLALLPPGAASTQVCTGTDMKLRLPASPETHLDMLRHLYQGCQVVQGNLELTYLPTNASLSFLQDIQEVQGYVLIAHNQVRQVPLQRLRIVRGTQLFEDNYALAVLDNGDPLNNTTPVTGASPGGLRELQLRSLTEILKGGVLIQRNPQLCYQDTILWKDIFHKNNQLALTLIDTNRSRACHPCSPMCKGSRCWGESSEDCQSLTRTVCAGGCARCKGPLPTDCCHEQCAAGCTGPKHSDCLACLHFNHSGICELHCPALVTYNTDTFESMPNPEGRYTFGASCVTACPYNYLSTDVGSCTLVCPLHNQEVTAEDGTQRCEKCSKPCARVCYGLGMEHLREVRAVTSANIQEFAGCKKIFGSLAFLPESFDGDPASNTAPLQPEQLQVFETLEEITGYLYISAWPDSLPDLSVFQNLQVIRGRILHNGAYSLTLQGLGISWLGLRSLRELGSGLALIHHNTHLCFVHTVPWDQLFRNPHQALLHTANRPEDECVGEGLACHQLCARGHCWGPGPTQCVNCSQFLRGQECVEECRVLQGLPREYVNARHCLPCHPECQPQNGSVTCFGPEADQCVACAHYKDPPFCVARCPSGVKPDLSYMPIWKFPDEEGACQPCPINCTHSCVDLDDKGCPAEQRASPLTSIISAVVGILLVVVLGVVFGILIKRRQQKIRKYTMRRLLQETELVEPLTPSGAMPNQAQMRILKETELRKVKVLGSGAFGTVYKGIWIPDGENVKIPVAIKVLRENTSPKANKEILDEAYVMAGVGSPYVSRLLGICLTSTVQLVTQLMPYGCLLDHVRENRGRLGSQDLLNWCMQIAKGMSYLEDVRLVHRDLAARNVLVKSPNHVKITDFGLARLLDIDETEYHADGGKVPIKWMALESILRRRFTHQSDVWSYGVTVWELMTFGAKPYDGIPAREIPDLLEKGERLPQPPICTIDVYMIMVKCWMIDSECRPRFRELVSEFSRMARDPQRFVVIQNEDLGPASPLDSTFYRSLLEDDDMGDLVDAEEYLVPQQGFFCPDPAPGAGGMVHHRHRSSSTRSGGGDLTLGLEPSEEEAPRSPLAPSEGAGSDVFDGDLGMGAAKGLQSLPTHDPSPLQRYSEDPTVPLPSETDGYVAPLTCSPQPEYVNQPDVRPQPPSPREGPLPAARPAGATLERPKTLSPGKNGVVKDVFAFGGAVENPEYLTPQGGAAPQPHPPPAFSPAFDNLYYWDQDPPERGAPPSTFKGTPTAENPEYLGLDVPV
Assay [3] in a line: reduced viability of SK-BR-3 breast cancer cells – cell-based, 24 h, human, pilot screen (AID 572;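 active means viability at or below 10% of carrier control in both of two separate runs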;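 further: compound exposure lasted between 18 and 24 h rather than exactly 24 h; 100% = carrier-treated control wells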). The following applies: SK-BR-3 viability, CellTiter-Glo luminescence, at 10 µM, stronger effect = lower value. On the technique in general: In ATP-based viability assays light output follows the ATP content of the culture.
Assay [4] can be described thus: HUVEC growth inhibition – cell-based, human, primary screen (AID 575;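 active means viability at or below 30% in both replicate assays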;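 further: 100% = median of untreated cell wells with 0.1% DMSO on each plate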). The note with it: HUVEC proliferation, CellTiter-Glo luminescence, 72 h; at 10 µM; stronger effect = lower value.
The nature of assay [5]: H69AR cell proliferation blockers – human, duplicate replicates, primary screen (AID 580;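 active means viability at or under a set limit in both replicates, limit being median viability minus 3 SD, cut at about 48% in these data, passing the limit was not always enough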;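 further: 100% = mean luminescence of untreated wells and 0% = no signal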). The following applies: H69AR lung tumor cells viability, ATP luminescence, 72 h; at 10 µM; stronger effect = lower value.
A short description of assay [6]: MRP1 drug-resistance reversers in H69AR cells – cell-based, doxorubicin co-treatment, pilot screen (AID 601;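 active means viability loss from added drug above about 55%, and viability with drug at most 40%, in both replicates, limit read from the data, passing the limit was not always enough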). The following applies: CellTiter-Glo, 72 h, at 10 µM; for differential viability (reversal): stronger effect = higher value.
Assay [7] is described as follows: yeast transport mutant growth inhibition pilot in 384-well plates, post-Golgi transport modulator project (AID 636; in the data active means inhibition above about 31%). The following applies: absorbance 615 nm, about 18 h, stronger effect = higher value.
Assay [8] is described as follows: growth suppression of yeast trafficking mutant, preliminary HTS, modulators of trafficking downstream of Golgi apparatus project, 1536-format plate, OD 615 nm (AID 637; in the data active means inhibition above about 30%). The note with it: yeast transport mutant growth, absorbance 615 nm, 18 h; stronger effect = higher value.
The nature of assay [9]: S. cerevisiae growth inhibition in permissive medium (OD615), pilot counter-assay for S. cerevisiae lifespan shortening project, permissive growth control (AID 705). The note with it: OD615, 24 h, at 10 µM, stronger effect = higher value.
A short description of assay [10]: S. cerevisiae growth inhibition in restrictive medium, OD615, pilot screen, restrictive growth control, yeast lifespan reduction project (AID 706;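 active means growth inhibition above a set limit, 3 SD over mean compound inhibition, in both replicates, cut at about 43% in these data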;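 further: modified DeaD lifespan yeast strain shifted to restrictive glucose medium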). The note with it: OD615, 48 h, at 10 µM, stronger effect = higher value.
The nature of assay [11]: doxorubicin toxicity protection in MRP-1 cells – H69AR cells, CellTiter-Glo, duplicate, MRP-1 activator project, pilot screen (AID 807;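 active means viability increase at or above a cutoff of the median across tested compounds plus 3 SD, cut at about 8.5% in these data, passing the limit was not always enough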;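 further: compound pretreatment 18-22 h then 72 h combined with doxorubicin; 0% = doxorubicin alone and 100% = vehicle without doxorubicin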). The note with it: H69AR viability with doxorubicin, CellTiter-Glo luminescence; at 10 µM; stronger effect = higher value.
Assay [12] in a line: viability of HCT116 without oncogenic beta-catenin – human colon tumor cells, pilot screen (AID 823;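 active means cell viability at or below a set limit in both duplicate runs, the limit being the all-compound median minus 4 SD, cut at about 23% in these data, passing the limit was not always enough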;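 further: 0% = wells killed by 20 µM Hyamine and 100% = untreated DMSO cell wells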). The following applies: HCT116 beta-catenin knockout viability, CellTiter-Glo, 60 h; at 10 µM; stronger effect = lower value.
A short description of assay [13]: viability of PTEN-null HCT116 cells – cell-based, HCT116 clonal line, CellTiter-Glo, pilot screen (AID 824;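 active means viability at or below 27.92% in each of two runs, the all-compound median minus 4 SD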;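 further: 0% = 20 µM Hyamine control and 100% = vehicle cell control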). The following applies: HCT116 PTEN-deleted viability, 60 h, at 10 µM, stronger effect = lower value.
Assay [14] is described as follows: RAM pathway blockade in budding yeast – dse1pr::URA3 reporter, 5-FOA selection, pilot screen (AID 869;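 active means inhibition over a set limit, the all-compound mean plus 3 SD, in both replicate runs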;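 further: 0% = DMSO wells with no growth and 100% = 10 µM 1-NA-PP1 with full growth; RAM network block rescues cells from 5-FOA so hits raise OD615 growth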). The note with it: S. cerevisiae dse1pr::URA3 5-FOA growth, OD615, 2 d; at 10 µM; stronger effect = higher value; strain carries analog-sensitive mutant Cbk1 kinase.
A short description of assay [15]: RAM signaling pathway blockade in yeast – S. cerevisiae, Pdr1DBD-CYC8 efflux-inhibited sensitized strain, primary screen (AID 1298;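 active means RAM network inhibition above 8.4% in each of two replicates, 3 SD over the compound average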;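 further: 0% = DMSO untreated cells without growth and 100% = 10 µM 1-NA-PP1 full growth; higher means more yeast growth rescued from 5-FOA killing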). The note with it: S. cerevisiae cbk1-as DSE1-URA3 strain, 5-FOA growth OD615, 2 d; at 50 µM; stronger effect = higher value.
[16] abbreviates: H69AR cells + 2 uM doxorubicin, measured here: viability with 2 uM doxorubicin, stronger effect = lower value.
[17] abbreviates: H69AR cells, compound alone cytotoxicity.

Turning to `COc1ccc(-c2[nH]c(-c3cccc(OC)c3)nc2SCC(=O)NCc2ccco2)cc1`, the viability in assay [1] was 95.5%; in assay [3], 95.5% (inactive); in assay [4], 62.5% (inactive); in [5] it was 71% (inactive); in [6] (setting [16]) it was 73.4%; in assay [6] (setting [17]), 71%. For the same molecule, the viability is 93.3% (inactive) in assay [12] and 90.3% (inactive) in assay [13]. Further, the Her2 level in assay [2] was 85.5% (inactive). In [6] (H69AR cells + 2 uM doxorubicin), the differential viability (reversal) was -2.42% (inactive). Besides, the inhibition in assay [7] is -2.67% (inactive); in assay [8] it was -0.33% (inactive); in [14] it was 1.09% (inactive). In addition, the values for the growth inhibition in assay [9] and in [10] were -9.19% (inactive) and 1.65% (inactive), respectively. The viability increase in assay [11] is -4.56% (inactive). Also, the RAM network inhibition in assay [15] is 11.2% (inactive).
Turning to `CCCCSc1nc(CCC)cc(=O)[nH]1`, the viability was 86.5% in [1]; 86.5% (inactive) in [3]; 91.9% (inactive) in assay [4]; 88.2% (inactive) in assay [5]; 88.5% in [6] (setting [16]); 88.2% in assay [6] (setting [17]). Moreover, the viability is 99.6% (inactive) in assay [12] and 104% (inactive) in [13]. The Her2 level in [2] was 118% (inactive). In addition, in assay [6] (H69AR cells + 2 uM doxorubicin), the differential viability (reversal) is -0.345% (inactive). In addition, the values for the inhibition in assay [7], in assay [8] and in [14] were 2.05% (inactive), -12.5% (inactive) and 0.635% (inactive), respectively. The growth inhibition in assay [9] and in [10] was -14.4% (inactive) each time. In assay [11], the viability increase is -1.29% (inactive). In assay [15], the RAM network inhibition was 6.04% (inactive).
For the molecule `COc1cccc(-n2c(SCC(=O)Nc3cc(C)on3)nc3c([nH]c4ccccc43)c2=O)c1`, the viability in assay [1] was 76%; in assay [3], 76% (inactive); in [4] it was 61.5% (inactive); in [5], 66.4% (inactive); in [6] (setting [16]), 82.6%; in assay [6] (setting [17]) it was 66.4%. Further, the viability is 82% (inactive) in [12] and 73.8% (inactive) in [13]. For the same molecule, in assay [2], the Her2 level is 90.5% (inactive). Also, the differential viability (reversal) in assay [6] (H69AR cells + 2 uM doxorubicin) was -16.2% (inactive). Besides, the inhibition in assay [7] was -4.53% (inactive); in assay [8], -0.67% (inactive); in [14], 2.33% (inactive). In addition, the growth inhibition in [9] is -3.05% (inactive); in assay [10] it was -0.53% (inactive). Also, the viability increase in [11] was -4.78% (inactive). In addition, the RAM network inhibition in assay [15] was 1.62% (inactive).
`CCOc1ccc(S(=O)(=O)n2c(C)nc3ccccc32)cc1`: the viability in assay [1] is 93%; in [3], 93% (inactive); in assay [4], 65.8% (inactive); in [5], 71.2% (inactive); in [6] (setting [16]), 117%; in assay [6] (setting [17]), 71.2%. The viability is 98.2% (inactive) in assay [12] and 96.2% (inactive) in assay [13]. The Her2 level in assay [2] was 112% (inactive). Moreover, the differential viability (reversal) in assay [6] (H69AR cells + 2 uM doxorubicin) is -45.5% (inactive). Besides, the inhibition in assay [7] was 0.51% (inactive); in assay [8], 5.67% (inactive); in [14] it was 1.31% (inactive). Also, the growth inhibition in assay [9] was -11.5% (inactive); in [10] it was 0.25% (inactive). The viability increase in assay [11] was 1.02% (inactive). The RAM network inhibition in assay [15] was 1.31% (inactive).

The viability is a read-out of living cells in per cent, often relative to untreated cells. Usually inhibition stands for the change of the read-out against control, counted positive when it falls.
